The supplement of paper PMC4723716
± gives the uncertainty stated by the source. The full ranking holds about 9,900 compounds; the median of “viability index relative to DMSO control” is about 1, and the lowest 2% start at about 0.85. The sample as a whole holds a higher share of the lowest values than the screen did.

Test system: Plasmodium falciparum NF54 stage V gametocytes
Test: viability index relative to DMSO control (fraction); higher = less gametocyte killing
Details: 2.5 µM, incubation time: 72 h
Outline: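 P. falciparum NF54 stage V gametocytes (serum-free medium, 0.75% gametocytemia, 1.25% hematocrit) were exposed to compound at 2.5 µM for 72 hr at 37°C under low oxygen, then stained with MitoTracker Red CMXRos and saponin for one to two hours. Red particles of 20–70 µm2 in one field per well were counted, and the viability index is that count scaled to the plate mean of solvent-only wells.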

[1] = library set: Broad Institute DOS
[2] = library set: Broad Institute Blood Stage

| SMILES | viability index [1] | viability index [2] |
| --- | --- | --- |
| COc1ccccc1C#Cc1ccc([C@H]2[C@@H](C#N)N(C(=O)C3CCCC3)[C@H]2CO)cc1 |  | 0.583 ± 0.18 |
| Cc1noc(C)c1S(=O)(=O)Nc1ccc2c(c1)C(=O)N([C@@H](C)CO)C[C@H](C)[C@H](CN(C)Cc1ccc(C(=O)O)cc1)OCCCC[C@H](C)O2 | 1.14 ± 0.051 |  |
| CN1[C@@H]2Cn3c(ccc(-c4ccncc4)c3=O)[C@H]1[C@@H](C(=O)N1CCC(Cc3ccccc3)CC1)[C@@H]2CO | 1.11 ± 0.041 |  |
| COCC#Cc1ccc([C@@H]2[C@H](CO)N3CCCCN(Cc4cccnc4)C[C@@H]23)cc1 | 1.03 ± 0.068 |  |
| Cc1noc(C)c1S(=O)(=O)Nc1ccc2c(c1)C(=O)N([C@H](C)CO)C[C@@H](C)[C@H](CN(C)Cc1ccc(C(=O)O)cc1)OCCCC[C@@H](C)O2 | 1.07 ± 0.12 |  |
| C/C=C/c1ccc([C@@H]2[C@H](CO)N3CCCCN(S(=O)(=O)c4ccc(OC)cc4)C[C@@H]23)cc1 | 1.03 ± 0.014 |  |
| O=C(Nc1ccccc1F)N1CCCCN2[C@H](CO)[C@@H](c3ccc(/C=C/c4ccccc4)cc3)[C@H]2C1 | 0.859 ± 0.037 |  |
| Cc1ccc(S(=O)(=O)N(C)C[C@@H]2OCc3ccccc3-c3c(n(C)c4ccccc34)C(=O)N([C@@H](C)CO)C[C@@H]2C)cc1 |  | 0.728 ± 0.062 |
| C[C@@H]1CN([C@@H](C)CO)C(=O)c2cc(NC(=O)Cn3cnnn3)ccc2O[C@H]1CN(C)Cc1ccc(C(=O)Nc2ccccc2N)cc1 | 1.002 ± 0.0028 |  |
| O=S(=O)(c1ccccc1)N1CCCCN2[C@H](CO)[C@@H](c3ccc(C#CC4CCCC4)cc3)[C@@H]2C1 | 1.01 ± 0.026 |  |
| C[C@@H]1CCCCO[C@@H](CN(C)S(=O)(=O)c2ccc(F)cc2)[C@@H](C)CN([C@@H](C)CO)C(=O)c2cc(N(C)C)ccc2O1 | 0 |  |
| O=C(C[C@H]1CC[C@H]2NC[C@@H](O)COC[C@@H]2O1)Nc1ccc(-c2ccccc2)cc1 | 0.997 ± 0.036 |  |
| CN1C(=O)c2cc(NC(=O)c3ccc(F)c(F)c3)ccc2OC[C@H]2O[C@@H](CC(=O)N3CCCCC3)CC[C@H]21 | 1.1 ± 0.0047 |  |
| CN1C(=O)c2cc(NC(=O)c3cccc(F)c3)ccc2OC[C@@H]2O[C@H](CC(=O)NCc3ccccc3Cl)CC[C@H]21 | 1.13 ± 0.036 |  |
| COCC#Cc1ccc([C@@H]2[C@@H](CO)N3C(=O)CN(C(=O)c4ccncc4)C[C@H]23)cc1 | 1.12 ± 0.087 |  |
| COc1ccc2c3c([C@@H](CO)N(C[C@]33CCN(CC3)S(C)(=O)=O)C(=O)CN(C)C)n(C)c2c1 | 0.956 ± 0.029 |  |
| C[C@H](CO)N1C[C@H](C)[C@H](CN(C)C(=O)c2cc(Cl)cc(Cl)c2)OCc2ccccc2-c2ccccc2C1=O | 1.04 ± 0.066 |  |
| COc1ccc2c3c([nH]c2c1)[C@@H](CO)N(Cc1ccc(Cl)cc1)C[C@]31CCN(Cc2nccs2)CC1 | 0.814 ± 0.015 |  |
| CN(C)C(=O)c1cccc(-c2ccc3c(c2)[C@H]2[C@H](CCN2C(=O)c2cnccn2)[C@@H](CO)N3)c1 | 1.16 ± 0.02 |  |
| COc1ccc(S(=O)(=O)Nc2ccc3c(c2)C(=O)N([C@@H](C)CO)C[C@H](C)[C@@H](CN(C)Cc2ccc(C(F)(F)F)cc2)OCCCC[C@@H](C)O3)cc1 | 0.829 ± 0.0097 |  |
| COc1ccccc1C#Cc1ccc([C@H]2[C@@H](C#N)N(C(=O)C3CCC3)[C@@H]2CO)cc1 | 1.05 ± 0.038 |  |
| C[C@H]1CN([C@@H](C)CO)S(=O)(=O)c2ccc(C#Cc3cccc(F)c3)cc2O[C@@H]1CN(C)S(=O)(=O)c1cn(C)cn1 | 0.985 ± 0.049 |  |
| O=C(Nc1ccc(F)cc1)N1CC(=O)N2[C@H](C1)[C@H](c1ccc(C#Cc3cccnc3)cc1)[C@@H]2CO | 1.08 ± 0.07 |  |
